Screening results deposited in PubChem by National Center for Advancing Translational Sciences (NCATS).
This is a sample that favours compounds with a hit; in the whole collection about 6.2% have one here.
ATXN viability: Viability Counterscreen for Primary qHTS for Inhibitors of ATXN expression; 400,000 compounds, 0.49% hits; S2 cells (HEK-293 line with an ATXN2-luciferase reporter) viability, CellTiter-Fluor protease fluorescence, 24 h; Potency, µM (series often up to 56.7 µM), usual class: cytotoxic; further: nearly all actives have a fitted effect of over 40% in size
HT1080 IDH1KD tx: qHTS for induction of synthetic lethality in tumor cells producing 2HG: qHTS for the HT-1080-IDH1KD cell line | AID 686971, 2013 | Potency, µM (highest dose often 46.1 µM), without a hit: top-dose activity, negative = toxicity, usual class: cytotoxic | HT-1080 IDH1 knockdown viability, ATP luminescence, 48 h | 360,000 compounds, 2% hits;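 further: 0% = DMSO wells and -100% = cell-free medium wells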
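HT-1080-IDH1KD cells (IDH1 knocked down), 750/well in RPMI with 5% FBS, treated with compound 48 h at 37 degrees C. Viability by CellTiter-Glo luminescence, normalised to DMSO and no-cell wells; concentration-response curves classed.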
KB-V1 cytotox: qHTS assay for MDR1-selective chemotherapeutics: Primary screen using the drug-selected MDR subline cells KB-V1. 400,000 compounds, 3.4% hits. Potency, µM (titrated, usually from 46.1 µM), most hits filed as cytotoxic. KB-V1 MDR cells viability, CellTiter-Glo, 72 h. AID 1347076, 2019; further: on the % scale 0 is the no-effect control and ±100 the full control effect; nearly all actives have a fitted effect of over 60% in size
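KB-V1 cells (P-gp-expressing MDR subline of KB-3-1) in phenol-red-free DMEM with 10% FBS were exposed to library compounds over a concentration series for 72 h at 37 degrees C. Viability read by CellTiter-Glo luminescence; concentration-effect curves fitted after normalization.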
HT1080-NT tox: qHTS for induction of synthetic lethality in tumor cells producing 2HG: qHTS for the HT-1080-NT fibrosarcoma cell line | HT-1080-NT fibrosarcoma viability, CellTiter-Glo ATP luminescence, 48 h | Potency, µM (titrated, usually from 46.1 µM), without a hit: at the top dose activity, negative = less viability, actives largely listed as cytotoxic | 360,000 compounds, 1.6% hits | AID 686970, 2013;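 further: NT is the 2HG producing partner of a matched IDH1 knockdown line; 0% = DMSO-treated cells and -100% = media-only wells without cells; nearly all actives have a fitted effect of over 55% in size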
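Compounds were tested in concentration-response format on HT-1080-NT cells for 48 hours at 37 degrees C. Cell viability came from CellTiter-Glo luminescence; curves were classified by r2, response magnitude and activity.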
ATXN2 expr inh: Primary qHTS for Inhibitors of ATXN expression | HEK-293 ATXN2-luciferase reporter, luminescence, 24 h | Potency, µM (titrated, usually from 57 µM), for the others: at the highest dose activity change, negative = inhibition, most hits filed as inhibitors | 360,000 compounds, 0.72% hits | AID 1745845, 2022; further: on the % scale 0 is the no-effect control and ±100 the full control effect; nearly all actives have a fitted effect of over 55% in size
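qHTS (up to 57 uM final) was run with 24 h compound exposure of reporter cells at 37 °C. Each well was multiplexed: SteadyGlo luminescence measured ATXN2-luciferase expression after a fluorogenic Gly-Phe-AFC viability readout (25 uM final).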
KB-3-1 cytotox: qHTS assay for MDR1-selective chemotherapeutics: Primary screen using the parental adenocarcinoma cell KB-3-1 | Potency, µM (highest dose often 46.1 µM), most hits filed as cytotoxic | 400,000 compounds, 1.4% hits | KB-3-1 viability, CellTiter-Glo ATP luminescence, 72 h | AID 1347075, 2019; further: on the % scale 0 is the no-effect control and ±100 the full control effect; nearly all actives have a fitted effect of over 60% in size
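Here the drug-naive KB-3-1 line serves as comparator for MDR sub-line selectivity; cells received compound titrations, 72 h at 37 °C, then CellTiter-Glo readout.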
Numbers without * were called inactive; i = inactive; ? = inconclusive; . = no result shown; [ ] = another dose, or the depositor's remark. The call rests on the fitted dose curve; in most records, active means well fitted curve in the direction sought with a large enough effect; inconclusive means small, poorly fitted or top-dose-only effect, or another doubt; inactive means no such curve, though single readings can be large; an effect the other way counts as inactive or inconclusive. Potency means the concentration at half of the fitted maximal effect.

SMILES	ATXN viability	HT1080 IDH1KD tx	KB-V1 cytotox	HT1080-NT tox	ATXN2 expr inh	KB-3-1 cytotox
COc1ccc(/C=N\NC(=O)c2ccccc2F)cc1COc1ccc(F)cc1F	?	2.3µM*	?	2.3µM*	9%	5.2µM*
O=C(NCCc1csc(-c2cccnc2)n1)c1cccc(C(F)(F)F)c1	i	.	9.2µM*	.	-23%	?
Cc1cc(/C=N/n2cnnc2)c(C)n1-c1ccc(C(=O)O)cc1	.	5%	i	0%	.	i
CCOC(=O)N1CCN(C2=C(NS(=O)(=O)c3ccc(C)cc3)C(=O)c3ccccc3C2=O)CC1	32µM*	?	?	?	.	i
CCOC(=O)/C(C#N)=C1/SC(C)C(=O)N1c1ccc(Br)cc1 (centres undefined)	i	0%	i	2%	2%	i
C=CCSc1nnc(NC(=O)CSc2nc3ccccc3[nH]2)s1	i	-13%	i	-15%	5%	i
CC1CN(CCC(=O)NC(c2cccnc2)C(F)(F)F)Cc2cc(Cl)ccc2O1 (centres undefined)	i	.	.	.	.	.
Cn1c(Cn2nnc3ccccc32)nnc1SCC(=O)N1c2ccccc2Sc2ccccc21	i	?	16µM*	?	-8%	i
O=C(N/N=C/c1cn(CCOc2ccccc2)c2ccccc12)c1ccncc1	.	1%	i	11%	3%	i
Cc1c(C2=CCN(S(=O)(=O)c3ccc(Cl)cc3)CC2)c2ccccc2n1CC(=O)N1CCCC1	i	.	i	.	-9%	i
CC1(C(=O)NS(=O)(=O)c2ccc(C#N)cc2)CCN1C(=O)CCC1CCCC1 (centres undefined)	i	1%	?	10%	13%	i
CCC(C(=O)OCC(=O)N1CCN(S(=O)(=O)c2ccc(C)cc2C)CC1)c1ccccc1 (centres undefined)	?	10%	15µM*	2%	4%	i
O=C(CCNS(=O)(=O)c1ccccc1F)N1CCN(C(c2ccccc2)c2ccccc2)CC1	?	-25%	8.2µM*	-22%	-11%	?
O=c1[nH]cnc2c1ncn2C1OC(CO)C(O)C1O (centres undefined)	i	3%	i	0%	-6%	i
Cn1c(SCC(=O)N2CCCc3ccccc32)nnc1-c1cccs1	i	4%	i	0%	-2%	i
Fc1ccccc1-c1ccc(/C=N/Nc2nc3ccccc3[nH]2)o1	i	26µM*	?	?	.	?
CCOC(=O)[C@]12CCCC=C1N(Cc1cccc3ccccc13)C(=O)[C@H](CC(=O)NCc1cccs1)C2	?	?	16µM*	?	-38%	?
COc1ccc2cc3cc(C(=O)Nc4ccccc4N4CCN(C)CC4)oc3nc2c1	.	7%	12µM*	2%	?	?
COc1ccc(CNC(=O)CCC2N=C3c4ccccc4N=C(SCc4cccc(F)c4)N3C2=O)cc1 (centres undefined)	?	.	i	.	16%	i
O=C(c1ccc(S(=O)(=O)c2cccc(Cl)c2)c([N+](=O)[O-])c1)N1CCN(c2ccccn2)CC1	i	21µM*	?	9.2µM*	.	?
Cc1ccccc1Nc1scc(-c2ccc(Cl)cc2)[n+]1-c1ccccc1C	i	-4%	i	-4%	-6%	9.2µM*
Cc1cccnc1C(NC(=O)C1CCN(Cc2cn(C)c3ccccc23)CC1)c1ccc(Cl)cc1 (centres undefined)	?	?	?	12µM*	?	?
Cc1[nH]c2ccccc2c1/C=C/c1cc[n+](C)cc1	i	-7%	i	-23%	-15%	10µM*
Cc1ccccc1C(=O)Nc1ccc(C(=O)N2CCCC(O)c3cc(Cl)ccc32)c(C)c1 (centres undefined)	i	.	.	.	16%	.
CC(=O)Nc1ccc2c(c1)C(=O)c1ccccc1C2=O	i	-3%	i	-6%	32%	i
SMILES	ATXN viability	HT1080 IDH1KD tx	KB-V1 cytotox	HT1080-NT tox	ATXN2 expr inh	KB-3-1 cytotox
CCCNC(=O)c1nnsc1S(=O)(=O)c1ccc(Cl)cc1	?	?	23µM*	13µM*	14%[11.3 µM]	?
COc1ccc(/C=N/OCC(=O)NC(c2ccccc2)c2ccccc2)c(OC)c1	i	-8%	23µM*	-1%	-10%	i
Cc1ccc(C)c(NC(=O)CN(C)S(=O)(=O)c2ccc3c(c2)CCC(=O)N3)c1	i	.	i	.	5%	i
O=C(NCc1cccnc1)[C@@H]1CC=C[C@@H]2CCN(C3CCCCC3)C(=O)[C@@H]21	.	.	i	.	.	i
Cc1cccc(S(=O)(=O)N(C)C[C@H]2OCc3cn(nn3)CCCC(=O)N([C@@H](C)CO)C[C@@H]2C)c1	i	0%	i	0%	1%	i
Cn1c(=O)c2cc(NC(=O)Cc3ccccc3F)ccc2n1C/C=C/c1ccccc1	i	-6%	i	-4%	46%	i
CCOC(=O)c1[nH]c2ccccc2c1NC(=O)c1cc(OC)cc(OC)c1	i	.	8.2µM*	.	-6%	i
COc1ccc(-c2cc(NC=O)c3ncc(-c4ccc(OC)c(OC)c4)n3c2)cc1	?	0.58µM*	3.7µM*	1µM*	-26%	1.6µM*
CCCn1c(=O)sc2cc(NC(=O)c3ccc(OC)c(Br)c3)ccc21	?	.	i	.	?	23µM*
COCCN=C1N[C@@H](c2ccc(Br)cc2)C(C(=O)OC)=C(C)N1Cc1ccccc1	?	-29%	i	23µM*	?	i
O=S(=O)(c1ccc(OCC(O)CNC23CC4CC(CC(C4)C2)C3)c(Cl)c1)N1CCOCC1 (centres undefined)	?	13µM*	?	21µM*	?	?
O=C(Oc1ccc(N(Cc2cccs2)C2=NS(=O)(=O)c3ccccc32)cc1)c1ccccc1	i	-5%	16µM*	-4%	-7%	i
COc1cccc(-c2cc3c(c(OC)c2)OCCN(S(=O)(=O)c2ccccc2OC(F)(F)F)C3)n1	i	.	.	.	.	.
O=C(NCC(c1cccs1)N1CCOCC1)c1cn(-c2ccccc2)nc1-c1ccccc1 (centres undefined)	i	0%	23µM*	-2%	-8%	i
C=CCN(c1ccccc1OC)S(=O)(=O)c1cccc(C(=O)OCC(=O)c2c(N)n(C)c(=O)n(C)c2=O)c1	?	-1%	8.2µM*	-6%	-20%	?
CN1CCN(c2nc3c(c(=O)n(C)c(=O)n3C)n2Cc2cccc(Br)c2)CC1	i	-4%	i	-5%	-27%	i
Cc1ccccc1NC(=O)CSC1=Nc2ccccc2C2=NC(CCC(=O)NCc3ccccc3)C(=O)N12 (centres undefined)	i	.	i	.	19%	i
Cc1cc(=O)n(CC(=O)Nc2ccc([N+](=O)[O-])cc2)c(-n2nc(C)cc2C)n1	.	.	?	.	.	i
